Experimental data taken from PubChem BioAssay (EPA / NIEHS).
“And” between values parts separate entries of the source, which are not always exact repeats. Identical values can stand only once. Records with an inconclusive call do not appear. A structure can be active in one record and inactive in another. The source made the active and inactive calls. How the source made its calls, unless noted: active means hit-call score of the fitted dose curve at least 0.9, where 1 is the maximum; inactive means score below 0.9.

Assays:
[1] = molecular target: Myc proto-oncogene protein (Homo sapiens) (UniProt P01106); experiment: ATG_Myc_CIS: Attagene CIS-FACTORIAL HepG2 Assay for human Myelocytomatosis (Myc) Proto-Oncogene Transcription Factor (AID 2282990); conditions: HepG2, Attagene cis-reporter transcription factor activity; actives raise or lower the signal
Procedure, shortened: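 After 24 h chemical treatment of HepG2 cells carrying multiplexed cis-regulated reporter constructs, reporter transcripts quantified by RT-PCR and capillary electrophoresis of fluorescent fragments. Gain or loss fitted against DMSO baseline.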

[2] = ATG_NRF2_ARE_CIS: Attagene CIS-FACTORIAL HepG2 Assay for human Nuclear Factor Erythroid 2 Related Factor 2 (NFR2) response to Antioxidant Response Elements (ARE) (AID 2282992); conditions: HepG2 Attagene ARE/NRF2 reporter, transcription factor activity; actives raise or lower the signal;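 on AC50: reporter mRNA level measured by RT-PCR and capillary electrophoresis fluorescence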
Procedure, shortened: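 Multiplexed reporter mRNA profiling in HepG2 after a 24 h chemical exposure. Curves fitted in both directions relative to DMSO negative control.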

[3] = ATG_Oct_MLP_CIS: Attagene CIS-FACTORIAL HepG2 Assay for human Octamer-Binding Transcription Factor (Oct) (AID 2282993); conditions: HepG2 Attagene cis-factorial Oct reporter, mRNA; actives raise or lower the signal
Procedure, shortened: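 Using HepG2 cells bearing transfected cis-reporter constructs, mRNA induction was read after 24 h by fluorescent RT-PCR and capillary electrophoresis, with DMSO defining baseline for gain- or loss-of-signal fits.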

[4] = molecular target: Cellular tumor antigen p53 (Homo sapiens) (UniProt P04637); experiment: ATG_p53_CIS: Attagene CIS-FACTORIAL HepG2 Assay for human p53 Transcription Factor (AID 2282994); conditions: HepG2 p53 cis-element reporter, Attagene mRNA; actives raise or lower the signal
Procedure, shortened: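 Multiplexed reporter mRNA assay in human HepG2 liver cells; cis-regulated units report endogenous factor activity. Values come from bidirectional curve fitting against DMSO negative control after 24 h treatment.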

[5] = BSK_3C_TissueFactor: BioMAP Diversity Plus: 3C Assay for Tissue Factor Biomarker Activity (AID 2282997); conditions: BioMAP 3C HUVEC, tissue factor biomarker readout; actives raise or lower the signal
Procedure, shortened: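 ELISA read-out of Tissue Factor levels on human umbilical vein endothelium collected 24 h after chemical dosing. Gain or loss of signal was fitted relative to DMSO.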

[6] = BSK_3C_uPAR: BioMAP Diversity Plus: 3C Assay for Urokinase-type plasminogen activator receptor (uPAR) Biomarker Activity (AID 2282998); conditions: BioMAP 3C HUVEC, uPAR biomarker ELISA; actives raise or lower the signal
Procedure, shortened: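 In this endothelial cell-based assay, human umbilical vein primary cells were treated with chemicals and harvested at 24 h. uPAR was quantified using ELISA, with gains or losses fitted relative to DMSO controls.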

[7] = BSK_4H_Eotaxin3: BioMAP Diversity Plus: 4H Assay for Eotaxin 3 Biomarker Activity (AID 2283000); conditions: primary human endothelial cells (HUVEC); actives raise or lower the signal
Procedure, shortened: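 Chemicals were added to human umbilical vein endothelium cultures, and Eotaxin-3 was quantified by ELISA at 24 h. Values were derived by bidirectional fitting with DMSO serving as negative control and activity baseline.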

[8] = molecular target: human Peroxisome Proliferator-activated Receptor delta (PPARd), PPARD (gene 5467) (UniProt Q03181); experiment: ATG_PPARd_TRANS: Attagene TRANS-FACTORIAL HepG2 Assay for human Peroxisome Proliferator-activated Receptor delta (PPARd) (AID 2283002; active means hit-call score of the fitted dose curve at least 0.9, where 1 is the maximum)
Procedure, shortened: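 Read-out is induced reporter mRNA, quantified by RT-PCR with fluorescent labelling and capillary electrophoresis after 24 h dosing. Cells are HepG2 transiently carrying multiple GAL4-UAS reporter units driven by exogenous NR-GAL4 chimeras; DMSO serves as baseline.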

[9] = read-out: Intercellular Adhesion Molecule 1 (ICAM1), ICAM1 (gene 3383); experiment: BSK_3C_ICAM1: BioMAP Diversity Plus: 3C Assay for Intercellular Adhesion Molecule 1 (ICAM1) Biomarker Activity (AID 2283003); conditions: primary human endothelial cells (HUVEC); actives raise or lower the signal
Procedure, shortened: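 HUVEC primary cells stimulated under 3C conditions; ICAM1 measured by ELISA 24 h after compound dosing. Curves fitted bidirectionally against the DMSO baseline. Overt cytotoxicity checked by SRB staining of parallel cultures.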

[10] = BSK_3C_Proliferation: Cell Proliferation Assessment in the BioMAP Diversity Plus: 3C Assay (AID 2283006); conditions: primary human endothelial cells (HUVEC);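 on AC50: potency may reflect either rise or fall in cell number versus DMSO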
Procedure, shortened: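 Subconfluent HUVEC (3C system) cultured with chemical; relative cell number read at 48 h by sulforhodamine B total-protein staining (0.1% SRB after 10% TCA fixation, 560 nm). Bidirectional fit relative to DMSO.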

[11] = molecular target: Peroxisome proliferator-activated receptor gamma (Homo sapiens) (UniProt P37231); experiment: ATG_PPARg_TRANS: Attagene TRANS-FACTORIAL HepG2 Assay for human Peroxisome Proliferator-activated Receptor-gamma (PPARg) (AID 2283007; active means hit-call score of the fitted dose curve at least 0.9, where 1 is the maximum)
Procedure, shortened: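 Read-out: reporter mRNA induction, detected by fluorescence after RT-PCR and capillary electrophoresis. Transiently transfected human HepG2 liver cells carrying a chimeric NR-Gal4 construct were dosed for 24 h; activity was fitted upward relative to DMSO.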

[12] = molecular target: Nuclear receptor subfamily 1 group I member 2 (Homo sapiens) (UniProt O75469); experiment: ATG_PXR_TRANS: Attagene TRANS-FACTORIAL HepG2 Assay for human Pregnane X Receptor (PXR) (AID 2283008; active means hit-call score of the fitted dose curve at least 0.9, where 1 is the maximum)
Procedure, shortened: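 Measures mRNA induction of a GAL4-UAS-driven reporter in human HepG2 cells transiently expressing PXR fused to Gal4, following 24 h treatment. DMSO served as negative control and baseline.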

[13] = molecular target: human Retinoic Acid Receptor gamma (RARg), RARG (gene 5916) (UniProt P13631); experiment: ATG_RARg_TRANS: Attagene TRANS-FACTORIAL HepG2 Assay for human Retinoic Acid Receptor gamma (RARg) (AID 2283009; active means hit-call score of the fitted dose curve at least 0.9, where 1 is the maximum;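 on AC50: AC50 is for reporter induction above DMSO meaning RARg activation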)
Procedure, shortened: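 HepG2 transiently transfected with GAL4-UAS reporter units and chimeric NR-Gal4 constructs; 24 h compound exposure. Reporter mRNA quantified by RT-PCR, FAM labeling, HpaI digestion and capillary electrophoresis; gain-of-signal versus DMSO.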

[14] = molecular target: human RAR-related Orphan Receptor beta (RORb), RORB (gene 6096) (UniProt Q92753); experiment: ATG_RORb_TRANS: Attagene TRANS-FACTORIAL HepG2 Assay for human RAR-related Orphan Receptor beta (RORb) (AID 2283010; active means hit-call score of the fitted dose curve at least 0.9, where 1 is the maximum)
Procedure, shortened: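 HepG2 cells transiently transfected with GAL4-UAS reporter units expressing chimeric NR-Gal4 protein; reporter mRNA measured 24 h after dosing by RT-PCR, 6-FAM labelling and capillary electrophoresis. Gain-of-signal fitted relative to DMSO baseline.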

[15] = molecular target: Retinoic acid receptor RXR-alpha (Homo sapiens) (UniProt P19793); experiment: ATG_RXRa_TRANS: Attagene TRANS-FACTORIAL HepG2 Assay for human Retinoid X Receptor alpha (RXRa) (AID 2283012; active means hit-call score of the fitted dose curve at least 0.9, where 1 is the maximum)
Procedure, shortened: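 HepG2 cells transiently transfected with GAL4-UAS reporter units and chimeric RXRa-Gal4 protein, treated 24 h. Reporter mRNA measured by RT-PCR, fluorescent labelling, HpaI digestion and capillary electrophoresis. Induction fitted against DMSO.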

[16] = ATG_NF_kB_CIS: Attagene CIS-FACTORIAL HepG2 Assay for human Nuclear Factor Kappa B (NF-kB) (AID 2282991); conditions: HepG2 Attagene cis-factorial NF-kB reporter mRNA; actives raise or lower the signal
Procedure, shortened: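 Read-out: reporter transcript levels quantified by RT-PCR plus capillary electrophoresis of 6-FAM-labelled, HpaI-cut fragments. Transfected HepG2 cells, 24 h compound exposure, endogenous NF-kB-driven cis element; gain or loss scored versus DMSO.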

[17] = molecular target: human Peroxisome Proliferator-activated Receptor alpha (PPARa), PPARA (gene 5465) (UniProt Q07869); experiment: ATG_PPARa_TRANS: Attagene TRANS-FACTORIAL HepG2 Assay for human Peroxisome Proliferator-activated Receptor alpha (PPARa) (AID 2283001; active means hit-call score of the fitted dose curve at least 0.9, where 1 is the maximum)
Procedure, shortened: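 Read-out is fluorescence of reporter cDNA fragments resolved by capillary electrophoresis after RT-PCR. Human HepG2 liver cells carried transfected PPARa-Gal4 chimera and GAL4-UAS reporter units, treated 24 h; activity scored as increase over DMSO.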

[18] = molecular target: human Retinoic Acid Receptor beta (RARb), RARB (gene 5915) (UniProt P10826); experiment: ATG_RARb_TRANS: Attagene TRANS-FACTORIAL HepG2 Assay for human Retinoic Acid Receptor beta (AID 2283004; active means hit-call score of the fitted dose curve at least 0.9, where 1 is the maximum)
Procedure, shortened: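 Transient transfection of HepG2 with multiple reporter units → chemical dosing, 24 h → total RNA isolation → RT with oligo(dT) → reporter-specific PCR, 6-FAM primer extension, HpaI digest → capillary electrophoresis. Positive direction vs DMSO control.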

[19] = molecular target: Retinoic acid receptor alpha (Homo sapiens) (UniProt P10276); experiment: ATG_RARa_TRANS: Attagene TRANS-FACTORIAL HepG2 Assay for human Retinoic Acid Receptor alpha (RARa) (AID 2283005; active means hit-call score of the fitted dose curve at least 0.9, where 1 is the maximum)
Procedure, shortened: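 Reporter transcripts, measured by RT-PCR with fluorescent labeling and capillary electrophoresis after 24 h dosing, reflect activity of an exogenous human RARa–GAL4 fusion in transiently transfected HepG2. Fitted for increase relative to DMSO.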

Measured: AC50

human Retinoic Acid Receptor gamma (RARg), RARG (gene 5916), sequence (P13631 whole entry, looked up, the tested form may be a part): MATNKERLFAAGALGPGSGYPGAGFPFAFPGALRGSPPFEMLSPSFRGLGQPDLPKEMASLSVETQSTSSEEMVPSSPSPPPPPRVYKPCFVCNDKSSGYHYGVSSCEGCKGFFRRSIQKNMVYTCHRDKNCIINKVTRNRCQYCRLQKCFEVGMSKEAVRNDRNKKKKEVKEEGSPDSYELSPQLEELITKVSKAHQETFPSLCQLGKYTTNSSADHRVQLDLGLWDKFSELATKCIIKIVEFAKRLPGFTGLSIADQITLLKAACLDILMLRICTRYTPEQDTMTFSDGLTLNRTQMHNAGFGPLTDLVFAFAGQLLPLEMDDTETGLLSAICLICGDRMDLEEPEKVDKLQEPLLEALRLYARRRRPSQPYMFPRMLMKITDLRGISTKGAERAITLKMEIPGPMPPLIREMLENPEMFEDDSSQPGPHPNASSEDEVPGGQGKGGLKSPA
Retinoic acid receptor RXR-alpha (Homo sapiens), sequence (P19793 whole entry, looked up, the tested form may be a part): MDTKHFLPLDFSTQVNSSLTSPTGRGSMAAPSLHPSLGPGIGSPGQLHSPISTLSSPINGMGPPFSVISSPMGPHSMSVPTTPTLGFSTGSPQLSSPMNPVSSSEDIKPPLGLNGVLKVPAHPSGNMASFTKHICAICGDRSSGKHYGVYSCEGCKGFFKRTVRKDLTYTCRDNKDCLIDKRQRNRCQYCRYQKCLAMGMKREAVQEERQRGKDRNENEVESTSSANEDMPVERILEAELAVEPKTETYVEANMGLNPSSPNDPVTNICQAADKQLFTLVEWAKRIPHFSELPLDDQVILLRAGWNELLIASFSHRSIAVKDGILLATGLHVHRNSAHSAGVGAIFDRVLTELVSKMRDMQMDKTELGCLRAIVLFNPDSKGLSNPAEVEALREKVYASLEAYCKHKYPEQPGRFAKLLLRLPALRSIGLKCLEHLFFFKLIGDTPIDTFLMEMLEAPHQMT
Myc proto-oncogene protein (Homo sapiens), sequence (P01106 whole entry, looked up, the tested form may be a part): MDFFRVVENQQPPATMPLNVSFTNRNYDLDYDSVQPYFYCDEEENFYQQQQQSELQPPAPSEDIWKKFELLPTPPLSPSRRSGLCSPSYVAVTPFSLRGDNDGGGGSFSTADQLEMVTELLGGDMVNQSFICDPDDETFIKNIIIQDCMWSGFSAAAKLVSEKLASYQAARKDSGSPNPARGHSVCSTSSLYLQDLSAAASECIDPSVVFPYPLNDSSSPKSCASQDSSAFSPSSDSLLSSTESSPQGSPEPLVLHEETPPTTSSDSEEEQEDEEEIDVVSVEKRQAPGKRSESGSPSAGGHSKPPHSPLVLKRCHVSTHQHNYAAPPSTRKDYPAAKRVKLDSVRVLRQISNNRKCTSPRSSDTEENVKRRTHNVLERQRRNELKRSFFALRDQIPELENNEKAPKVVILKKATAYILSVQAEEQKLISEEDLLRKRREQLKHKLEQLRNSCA
Cellular tumor antigen p53 (Homo sapiens), sequence (P04637 whole entry, looked up): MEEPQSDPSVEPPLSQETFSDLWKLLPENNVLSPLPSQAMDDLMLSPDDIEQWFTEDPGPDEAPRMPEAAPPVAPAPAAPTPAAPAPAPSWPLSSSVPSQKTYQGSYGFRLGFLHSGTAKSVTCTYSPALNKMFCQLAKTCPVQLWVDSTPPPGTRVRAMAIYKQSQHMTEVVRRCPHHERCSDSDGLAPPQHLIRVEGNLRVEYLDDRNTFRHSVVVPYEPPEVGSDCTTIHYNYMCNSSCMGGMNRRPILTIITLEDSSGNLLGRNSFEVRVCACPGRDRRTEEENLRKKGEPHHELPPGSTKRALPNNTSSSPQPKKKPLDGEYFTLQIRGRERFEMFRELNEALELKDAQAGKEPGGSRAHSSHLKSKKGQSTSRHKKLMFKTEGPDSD
human Peroxisome Proliferator-activated Receptor alpha (PPARa), PPARA (gene 5465), sequence (Q07869 whole entry, looked up, the tested form may be a part): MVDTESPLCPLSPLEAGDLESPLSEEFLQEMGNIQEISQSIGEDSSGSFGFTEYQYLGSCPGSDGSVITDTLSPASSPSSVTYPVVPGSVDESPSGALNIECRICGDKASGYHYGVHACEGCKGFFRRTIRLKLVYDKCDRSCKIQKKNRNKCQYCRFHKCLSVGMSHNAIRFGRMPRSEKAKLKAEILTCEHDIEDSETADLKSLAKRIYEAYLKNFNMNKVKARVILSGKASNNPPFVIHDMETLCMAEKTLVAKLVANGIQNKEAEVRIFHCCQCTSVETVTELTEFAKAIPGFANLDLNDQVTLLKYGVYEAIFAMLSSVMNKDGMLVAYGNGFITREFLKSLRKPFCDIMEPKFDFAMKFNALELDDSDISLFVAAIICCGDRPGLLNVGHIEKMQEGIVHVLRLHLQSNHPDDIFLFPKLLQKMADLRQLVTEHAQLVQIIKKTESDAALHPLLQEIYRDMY
Nuclear receptor subfamily 1 group I member 2 (Homo sapiens), sequence (O75469 whole entry, looked up, the tested form may be a part): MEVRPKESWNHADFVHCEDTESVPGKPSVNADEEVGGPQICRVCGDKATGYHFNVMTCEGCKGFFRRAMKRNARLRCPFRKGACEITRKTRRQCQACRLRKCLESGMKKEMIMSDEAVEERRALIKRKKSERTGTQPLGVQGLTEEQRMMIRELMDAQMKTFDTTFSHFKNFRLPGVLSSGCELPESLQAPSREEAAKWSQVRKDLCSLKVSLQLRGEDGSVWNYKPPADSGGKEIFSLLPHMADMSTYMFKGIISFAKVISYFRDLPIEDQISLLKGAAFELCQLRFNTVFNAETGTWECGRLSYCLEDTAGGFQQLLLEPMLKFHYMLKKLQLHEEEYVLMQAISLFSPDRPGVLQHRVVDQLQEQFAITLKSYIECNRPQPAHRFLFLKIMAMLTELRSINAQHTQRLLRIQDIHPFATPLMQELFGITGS
Peroxisome proliferator-activated receptor gamma (Homo sapiens), sequence (P37231 whole entry, looked up, the tested form may be a part): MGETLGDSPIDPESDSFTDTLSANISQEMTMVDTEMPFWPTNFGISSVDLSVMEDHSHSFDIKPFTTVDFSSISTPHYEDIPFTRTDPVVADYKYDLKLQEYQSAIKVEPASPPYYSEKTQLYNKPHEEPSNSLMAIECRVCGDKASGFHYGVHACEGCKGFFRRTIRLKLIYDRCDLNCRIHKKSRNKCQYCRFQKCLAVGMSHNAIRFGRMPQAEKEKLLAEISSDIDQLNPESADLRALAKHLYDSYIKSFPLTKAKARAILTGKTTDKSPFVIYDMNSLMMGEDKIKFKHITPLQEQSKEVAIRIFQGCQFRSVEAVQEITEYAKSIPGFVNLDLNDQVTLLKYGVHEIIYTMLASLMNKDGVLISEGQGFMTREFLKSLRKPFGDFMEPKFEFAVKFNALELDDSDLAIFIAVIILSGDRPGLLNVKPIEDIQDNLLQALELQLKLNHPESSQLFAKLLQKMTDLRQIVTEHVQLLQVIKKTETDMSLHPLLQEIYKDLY
human Peroxisome Proliferator-activated Receptor delta (PPARd), PPARD (gene 5467), sequence (Q03181 whole entry, looked up, the tested form may be a part): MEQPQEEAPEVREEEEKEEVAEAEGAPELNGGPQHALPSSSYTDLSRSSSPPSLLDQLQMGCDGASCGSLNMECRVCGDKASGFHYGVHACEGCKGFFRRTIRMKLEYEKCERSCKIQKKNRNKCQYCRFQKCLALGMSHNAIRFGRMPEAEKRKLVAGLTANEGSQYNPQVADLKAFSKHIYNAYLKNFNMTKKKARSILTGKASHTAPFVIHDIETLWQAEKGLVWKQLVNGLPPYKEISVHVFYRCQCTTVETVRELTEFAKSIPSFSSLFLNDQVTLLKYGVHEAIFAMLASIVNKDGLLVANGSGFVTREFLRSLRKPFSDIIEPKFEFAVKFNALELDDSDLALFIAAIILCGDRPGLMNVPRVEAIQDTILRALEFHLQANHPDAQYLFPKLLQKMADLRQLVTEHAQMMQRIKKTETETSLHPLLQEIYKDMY
Retinoic acid receptor alpha (Homo sapiens), sequence (P10276 whole entry, looked up, the tested form may be a part): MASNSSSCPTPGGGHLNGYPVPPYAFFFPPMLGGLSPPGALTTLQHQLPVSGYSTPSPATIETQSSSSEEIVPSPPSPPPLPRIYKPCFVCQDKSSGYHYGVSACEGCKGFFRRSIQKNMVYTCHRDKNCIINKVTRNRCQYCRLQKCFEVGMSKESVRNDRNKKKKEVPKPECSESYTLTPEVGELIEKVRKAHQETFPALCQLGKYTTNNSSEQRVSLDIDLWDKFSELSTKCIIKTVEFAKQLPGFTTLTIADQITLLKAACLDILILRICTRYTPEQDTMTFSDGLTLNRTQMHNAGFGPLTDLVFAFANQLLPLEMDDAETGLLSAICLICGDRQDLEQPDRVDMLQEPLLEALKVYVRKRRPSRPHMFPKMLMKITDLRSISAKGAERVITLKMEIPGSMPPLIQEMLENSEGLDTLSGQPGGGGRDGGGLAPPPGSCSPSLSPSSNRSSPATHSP
human RAR-related Orphan Receptor beta (RORb), RORB (gene 6096), sequence (Q92753 whole entry, looked up, the tested form may be a part): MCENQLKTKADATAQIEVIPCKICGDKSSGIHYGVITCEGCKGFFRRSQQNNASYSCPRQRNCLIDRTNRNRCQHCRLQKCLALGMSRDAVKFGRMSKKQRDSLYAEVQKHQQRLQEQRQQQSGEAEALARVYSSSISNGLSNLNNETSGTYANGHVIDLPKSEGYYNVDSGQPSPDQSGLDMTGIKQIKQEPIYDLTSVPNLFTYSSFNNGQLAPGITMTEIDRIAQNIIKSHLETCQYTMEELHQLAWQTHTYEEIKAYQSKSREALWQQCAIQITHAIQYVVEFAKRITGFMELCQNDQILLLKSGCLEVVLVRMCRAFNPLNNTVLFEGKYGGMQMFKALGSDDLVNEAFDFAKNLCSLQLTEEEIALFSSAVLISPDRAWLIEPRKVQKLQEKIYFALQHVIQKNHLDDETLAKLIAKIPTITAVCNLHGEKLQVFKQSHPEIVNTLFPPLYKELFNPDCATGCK

C[C@]12CCC(=O)C=C1CC[C@@H]1[C@@H]2CC[C@@]2(C)[C@H]1CC[C@]2(C)O
inactive: [1] | [3] | [4] | [5] | [6] | [7] | [8] | [9] | [11] | [12] | [13] | [14] | [15]
active: [2] 60.3 µM and 53.6 µM and 91.5 µM | [4] 58.8 µM | [10] 28.8 µM

ClC1=C(Cl)[C@]2(Cl)[C@@H]3[C@H]4C[C@H]([C@@H]5O[C@H]45)[C@@H]3[C@@]1(Cl)C2(Cl)Cl
inactive: [1] | [16] | [2] | [3] | [4] | [5] | [6] | [7] | [17] | [19] | [11] | [12] | [15]
active: [18] 0.859 µM | [10] 8.62 µM | [13] 0.937 µM

c1ccc(-c2ccccc2)cc1
inactive: [1] | [16] | [2] | [3] | [5] | [6] | [7] | [17] | [8] | [10] | [12] | [15]
active: [4] 197 µM

CCCCCCCCOC(=O)c1ccccc1C(=O)OCCCCCCCC
inactive: [1] | [16] | [2] | [3] | [4] | [5] | [6] | [17] | [9] | [19] | [10] | [12] | [15]
active: [7] 14 µM | [11] 38.4 µM
